Assay results reported in the supplement of paper PMC11732987, “Enantioselective OTUD7B fragment discovery through chemoproteomics screening and high-throughput optimisation” (Communications Chemistry, 2025).

Experiments:
Test in all cases: log2 ratio of Biotin-Ahx-Ub-VS probe labelling (fragment/DMSO); higher = less target engagement (more negative = stronger competition), active = hit call of the paper (q ≤ 0.05, log2 ratio ≤ -1)
Conditions in all cases: compound concentration: 200 uM; treatment time: 3 h
[1] = target: USP9X (UniProt Q93008)
How it was run: (§1)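 Labelled DUBs from HEK293T lysate were NeutrAvidin-enriched, digested with LysC and trypsin, and run by diaPASEF LC-MS/MS. Before that, each 495 µg sample in Tris/CHAPS/IGEPAL buffer with protease inhibitors was treated in triplicate with fragment at 200 µM or vehicle for 3 h, then with Biotin-Ahx-Ub-VS at 0.5 µM final for 1 h. Values are average log2 ratios of fragment over vehicle by unpaired t-test, based on global-median-normalised Spectronaut label-free quantities from proteins with ≥2 unique peptides.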

[2] = target: UniProt O00487
How it was run: as §1

[3] = target: UniProt O00507
How it was run: as §1

[4] = target: UniProt P51784
How it was run: as §1

[5] = target: T1, UniProt Q5T2D3
T1 sequence (whole entry): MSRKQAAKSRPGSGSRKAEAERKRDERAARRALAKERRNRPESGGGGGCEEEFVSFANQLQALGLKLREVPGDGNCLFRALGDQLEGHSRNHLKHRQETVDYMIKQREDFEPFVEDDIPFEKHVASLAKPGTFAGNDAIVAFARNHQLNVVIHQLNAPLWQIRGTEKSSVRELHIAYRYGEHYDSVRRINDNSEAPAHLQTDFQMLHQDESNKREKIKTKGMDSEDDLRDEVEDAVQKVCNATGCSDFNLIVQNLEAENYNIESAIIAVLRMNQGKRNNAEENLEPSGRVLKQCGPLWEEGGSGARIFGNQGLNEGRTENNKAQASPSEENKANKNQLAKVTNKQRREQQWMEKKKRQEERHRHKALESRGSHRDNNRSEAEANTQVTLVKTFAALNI
How it was run: as §1

[6] = target: T2, UniProt Q8TE49
T2 sequence (whole entry): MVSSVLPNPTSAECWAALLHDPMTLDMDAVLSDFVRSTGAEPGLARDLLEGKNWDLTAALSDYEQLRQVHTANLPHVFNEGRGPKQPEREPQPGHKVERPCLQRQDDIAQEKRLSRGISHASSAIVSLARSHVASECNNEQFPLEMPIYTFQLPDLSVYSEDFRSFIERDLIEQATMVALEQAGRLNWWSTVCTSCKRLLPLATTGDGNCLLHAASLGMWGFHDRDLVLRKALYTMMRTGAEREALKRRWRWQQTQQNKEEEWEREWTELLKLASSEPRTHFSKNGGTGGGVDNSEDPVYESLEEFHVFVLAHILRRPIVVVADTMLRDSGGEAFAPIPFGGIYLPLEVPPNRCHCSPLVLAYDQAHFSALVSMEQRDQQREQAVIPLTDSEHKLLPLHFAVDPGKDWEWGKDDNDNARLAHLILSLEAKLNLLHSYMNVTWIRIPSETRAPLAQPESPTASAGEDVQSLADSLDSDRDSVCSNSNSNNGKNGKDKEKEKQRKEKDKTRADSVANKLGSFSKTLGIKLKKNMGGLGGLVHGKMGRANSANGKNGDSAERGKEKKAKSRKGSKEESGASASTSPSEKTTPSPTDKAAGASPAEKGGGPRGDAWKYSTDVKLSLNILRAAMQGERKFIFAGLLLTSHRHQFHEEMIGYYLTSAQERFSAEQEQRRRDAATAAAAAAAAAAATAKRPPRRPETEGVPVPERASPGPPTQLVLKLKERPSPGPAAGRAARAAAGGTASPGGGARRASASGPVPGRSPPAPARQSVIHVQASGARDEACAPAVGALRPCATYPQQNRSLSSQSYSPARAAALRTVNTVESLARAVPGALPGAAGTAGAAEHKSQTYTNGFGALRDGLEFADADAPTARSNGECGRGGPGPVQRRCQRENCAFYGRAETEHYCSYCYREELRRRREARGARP
How it was run: as §1

[7] = target: T3, UniProt Q9P2H5
T3 sequence (whole entry): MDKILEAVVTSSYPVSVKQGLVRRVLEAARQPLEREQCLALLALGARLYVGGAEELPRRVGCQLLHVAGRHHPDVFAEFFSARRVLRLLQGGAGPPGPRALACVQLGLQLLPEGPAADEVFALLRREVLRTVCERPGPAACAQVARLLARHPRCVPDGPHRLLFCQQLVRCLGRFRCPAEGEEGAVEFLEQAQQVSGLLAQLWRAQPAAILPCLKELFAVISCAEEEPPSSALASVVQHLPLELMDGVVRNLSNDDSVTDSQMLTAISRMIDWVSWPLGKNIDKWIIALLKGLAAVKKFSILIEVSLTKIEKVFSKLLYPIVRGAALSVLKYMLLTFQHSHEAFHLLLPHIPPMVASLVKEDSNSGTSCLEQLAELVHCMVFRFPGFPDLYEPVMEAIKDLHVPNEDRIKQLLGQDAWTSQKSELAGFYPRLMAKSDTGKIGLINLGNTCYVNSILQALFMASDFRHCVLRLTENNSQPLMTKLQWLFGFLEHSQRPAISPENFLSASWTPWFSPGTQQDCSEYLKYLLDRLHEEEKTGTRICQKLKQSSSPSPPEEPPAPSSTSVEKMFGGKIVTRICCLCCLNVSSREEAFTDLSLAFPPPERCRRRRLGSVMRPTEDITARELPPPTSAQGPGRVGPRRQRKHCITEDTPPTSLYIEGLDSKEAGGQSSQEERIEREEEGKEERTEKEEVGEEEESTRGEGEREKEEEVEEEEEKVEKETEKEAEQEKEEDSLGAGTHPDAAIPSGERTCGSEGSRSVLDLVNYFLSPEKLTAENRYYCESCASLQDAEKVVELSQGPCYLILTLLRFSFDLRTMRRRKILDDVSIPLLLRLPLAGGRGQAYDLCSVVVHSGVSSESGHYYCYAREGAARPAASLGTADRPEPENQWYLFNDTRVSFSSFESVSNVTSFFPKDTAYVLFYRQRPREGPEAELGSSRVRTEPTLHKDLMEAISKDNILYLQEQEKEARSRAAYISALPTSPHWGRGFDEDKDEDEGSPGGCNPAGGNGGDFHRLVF
How it was run: as §1

[8] = target: T4, UniProt Q9UGI0
T4 sequence (whole entry): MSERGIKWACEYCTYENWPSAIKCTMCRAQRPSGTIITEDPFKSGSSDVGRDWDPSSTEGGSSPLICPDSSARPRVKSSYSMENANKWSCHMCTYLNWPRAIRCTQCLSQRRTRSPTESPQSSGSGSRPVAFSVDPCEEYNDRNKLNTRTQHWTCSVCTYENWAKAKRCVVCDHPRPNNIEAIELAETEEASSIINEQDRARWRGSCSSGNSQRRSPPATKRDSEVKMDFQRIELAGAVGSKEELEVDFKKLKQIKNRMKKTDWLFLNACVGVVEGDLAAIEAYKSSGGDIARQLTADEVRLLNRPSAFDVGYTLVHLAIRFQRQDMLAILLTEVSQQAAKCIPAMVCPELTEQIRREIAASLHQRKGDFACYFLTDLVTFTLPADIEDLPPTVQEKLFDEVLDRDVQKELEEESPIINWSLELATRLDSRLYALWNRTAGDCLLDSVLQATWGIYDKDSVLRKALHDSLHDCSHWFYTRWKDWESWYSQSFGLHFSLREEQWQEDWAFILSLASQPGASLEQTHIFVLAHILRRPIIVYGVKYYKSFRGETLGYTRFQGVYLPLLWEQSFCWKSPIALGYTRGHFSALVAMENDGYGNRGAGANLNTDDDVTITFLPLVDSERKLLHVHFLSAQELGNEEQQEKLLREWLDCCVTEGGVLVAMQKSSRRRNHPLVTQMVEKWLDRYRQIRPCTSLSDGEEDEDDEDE
How it was run: as §1

[9] = target: T5, YOD1 (UniProt Q5VVQ6)
T5 sequence (whole entry): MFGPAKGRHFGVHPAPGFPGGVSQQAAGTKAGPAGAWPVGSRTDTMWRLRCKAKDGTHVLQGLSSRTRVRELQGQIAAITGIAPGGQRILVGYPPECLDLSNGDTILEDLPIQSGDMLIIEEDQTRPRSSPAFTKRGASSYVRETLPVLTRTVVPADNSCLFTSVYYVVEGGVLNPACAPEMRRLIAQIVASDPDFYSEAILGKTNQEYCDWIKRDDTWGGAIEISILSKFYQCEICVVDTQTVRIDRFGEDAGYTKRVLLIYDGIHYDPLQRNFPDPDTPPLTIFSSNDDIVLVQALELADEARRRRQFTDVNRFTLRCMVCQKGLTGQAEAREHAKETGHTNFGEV
How it was run: as §1

Measured: log2 ratio of Biotin-Ahx-Ub-VS probe labelling

UniProt P51784, sequence (P51784 whole entry): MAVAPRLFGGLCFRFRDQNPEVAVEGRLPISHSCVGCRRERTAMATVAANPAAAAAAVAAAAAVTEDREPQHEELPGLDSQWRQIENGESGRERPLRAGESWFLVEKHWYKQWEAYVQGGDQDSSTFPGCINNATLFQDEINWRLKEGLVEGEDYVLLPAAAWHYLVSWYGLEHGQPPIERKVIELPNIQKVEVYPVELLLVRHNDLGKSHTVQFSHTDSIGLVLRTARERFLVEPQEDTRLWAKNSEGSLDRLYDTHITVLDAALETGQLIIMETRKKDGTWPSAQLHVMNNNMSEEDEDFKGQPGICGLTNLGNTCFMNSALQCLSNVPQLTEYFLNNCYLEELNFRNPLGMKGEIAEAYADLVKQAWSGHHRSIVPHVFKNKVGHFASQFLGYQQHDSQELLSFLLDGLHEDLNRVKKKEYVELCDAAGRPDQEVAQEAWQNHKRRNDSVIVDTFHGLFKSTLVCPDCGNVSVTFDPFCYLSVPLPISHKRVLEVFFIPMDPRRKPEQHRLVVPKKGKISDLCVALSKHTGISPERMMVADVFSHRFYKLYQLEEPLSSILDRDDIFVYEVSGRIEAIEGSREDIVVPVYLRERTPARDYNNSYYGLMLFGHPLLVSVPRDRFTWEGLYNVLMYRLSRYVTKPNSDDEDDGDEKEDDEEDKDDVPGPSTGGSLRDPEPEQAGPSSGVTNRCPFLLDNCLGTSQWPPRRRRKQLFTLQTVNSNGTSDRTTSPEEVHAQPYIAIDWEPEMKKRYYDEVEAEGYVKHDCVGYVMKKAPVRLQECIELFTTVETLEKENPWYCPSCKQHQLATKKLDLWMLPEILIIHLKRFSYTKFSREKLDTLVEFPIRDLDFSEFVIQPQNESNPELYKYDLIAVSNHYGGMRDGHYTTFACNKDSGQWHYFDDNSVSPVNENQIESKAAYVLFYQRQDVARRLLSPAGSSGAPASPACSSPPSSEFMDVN
UniProt O00487, sequence (O00487 whole entry): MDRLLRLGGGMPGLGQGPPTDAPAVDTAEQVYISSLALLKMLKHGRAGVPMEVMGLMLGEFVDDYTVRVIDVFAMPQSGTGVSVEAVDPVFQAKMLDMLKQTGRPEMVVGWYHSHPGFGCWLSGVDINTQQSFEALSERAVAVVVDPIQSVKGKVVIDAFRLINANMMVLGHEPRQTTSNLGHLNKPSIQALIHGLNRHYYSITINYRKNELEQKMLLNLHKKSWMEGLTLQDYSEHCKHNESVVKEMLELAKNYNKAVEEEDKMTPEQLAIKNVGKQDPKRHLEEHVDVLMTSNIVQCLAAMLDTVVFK
USP9X, sequence (Q93008 whole entry, the tested form may be a part): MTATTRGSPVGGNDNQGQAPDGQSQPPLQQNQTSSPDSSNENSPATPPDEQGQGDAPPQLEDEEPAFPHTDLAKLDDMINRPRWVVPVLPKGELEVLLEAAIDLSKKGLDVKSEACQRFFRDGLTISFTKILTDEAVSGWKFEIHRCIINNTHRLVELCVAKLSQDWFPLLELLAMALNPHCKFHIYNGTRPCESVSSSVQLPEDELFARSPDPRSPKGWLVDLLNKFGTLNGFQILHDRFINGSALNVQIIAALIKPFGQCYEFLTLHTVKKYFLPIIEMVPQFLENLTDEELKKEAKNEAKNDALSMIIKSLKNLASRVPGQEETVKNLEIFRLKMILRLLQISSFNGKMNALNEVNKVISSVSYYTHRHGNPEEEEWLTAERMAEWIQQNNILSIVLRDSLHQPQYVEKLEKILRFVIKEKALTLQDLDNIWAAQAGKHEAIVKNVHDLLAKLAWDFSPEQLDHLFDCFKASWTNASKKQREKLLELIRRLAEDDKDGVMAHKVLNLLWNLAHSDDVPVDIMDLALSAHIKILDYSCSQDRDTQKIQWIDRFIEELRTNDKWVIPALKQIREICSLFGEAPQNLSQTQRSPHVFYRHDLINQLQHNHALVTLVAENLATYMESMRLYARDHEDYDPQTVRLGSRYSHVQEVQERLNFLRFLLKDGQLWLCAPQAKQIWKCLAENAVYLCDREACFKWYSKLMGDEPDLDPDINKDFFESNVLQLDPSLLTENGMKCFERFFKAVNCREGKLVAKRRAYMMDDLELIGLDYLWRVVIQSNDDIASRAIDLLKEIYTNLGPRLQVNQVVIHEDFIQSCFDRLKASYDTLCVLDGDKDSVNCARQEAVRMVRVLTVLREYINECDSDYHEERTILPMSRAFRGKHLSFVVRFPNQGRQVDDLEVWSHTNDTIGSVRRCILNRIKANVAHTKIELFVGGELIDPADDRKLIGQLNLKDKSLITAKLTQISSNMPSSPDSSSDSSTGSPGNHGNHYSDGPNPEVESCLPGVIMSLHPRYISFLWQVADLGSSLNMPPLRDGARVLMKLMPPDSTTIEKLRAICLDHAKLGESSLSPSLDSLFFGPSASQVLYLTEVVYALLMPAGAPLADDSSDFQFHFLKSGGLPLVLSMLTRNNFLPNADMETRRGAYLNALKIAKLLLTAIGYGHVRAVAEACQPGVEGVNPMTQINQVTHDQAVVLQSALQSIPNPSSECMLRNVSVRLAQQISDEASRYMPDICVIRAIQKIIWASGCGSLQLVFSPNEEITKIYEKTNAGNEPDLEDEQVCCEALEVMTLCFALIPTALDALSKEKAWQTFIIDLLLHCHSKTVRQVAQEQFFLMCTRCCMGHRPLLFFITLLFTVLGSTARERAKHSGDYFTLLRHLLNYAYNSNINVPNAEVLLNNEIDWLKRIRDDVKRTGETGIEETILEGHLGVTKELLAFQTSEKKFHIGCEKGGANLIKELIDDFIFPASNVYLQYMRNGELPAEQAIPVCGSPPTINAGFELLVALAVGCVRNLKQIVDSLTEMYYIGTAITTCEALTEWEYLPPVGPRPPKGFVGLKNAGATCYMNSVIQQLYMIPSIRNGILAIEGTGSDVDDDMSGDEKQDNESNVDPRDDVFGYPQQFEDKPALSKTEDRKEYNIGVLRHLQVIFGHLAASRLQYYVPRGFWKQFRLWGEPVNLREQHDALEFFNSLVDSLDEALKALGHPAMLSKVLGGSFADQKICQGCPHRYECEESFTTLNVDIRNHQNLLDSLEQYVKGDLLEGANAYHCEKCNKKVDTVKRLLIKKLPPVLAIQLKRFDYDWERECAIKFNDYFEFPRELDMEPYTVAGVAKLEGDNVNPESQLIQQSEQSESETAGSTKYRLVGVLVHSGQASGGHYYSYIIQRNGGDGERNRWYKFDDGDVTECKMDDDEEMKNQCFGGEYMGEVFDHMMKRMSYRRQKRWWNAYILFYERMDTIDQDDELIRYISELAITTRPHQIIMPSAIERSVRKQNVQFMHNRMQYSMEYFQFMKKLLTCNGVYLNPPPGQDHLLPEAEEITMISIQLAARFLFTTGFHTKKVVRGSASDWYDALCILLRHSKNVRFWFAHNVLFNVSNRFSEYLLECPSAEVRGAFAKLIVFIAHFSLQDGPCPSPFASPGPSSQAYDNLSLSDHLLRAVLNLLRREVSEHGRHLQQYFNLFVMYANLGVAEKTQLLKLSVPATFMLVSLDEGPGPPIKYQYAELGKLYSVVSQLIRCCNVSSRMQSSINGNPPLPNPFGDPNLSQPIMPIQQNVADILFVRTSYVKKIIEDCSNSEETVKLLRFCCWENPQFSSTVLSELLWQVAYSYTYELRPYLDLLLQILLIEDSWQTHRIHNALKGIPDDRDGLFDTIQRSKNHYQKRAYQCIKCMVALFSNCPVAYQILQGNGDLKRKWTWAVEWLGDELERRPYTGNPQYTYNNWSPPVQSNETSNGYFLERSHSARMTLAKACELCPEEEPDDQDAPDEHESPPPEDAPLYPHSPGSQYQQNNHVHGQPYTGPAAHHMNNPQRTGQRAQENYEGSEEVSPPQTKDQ

CCc1c[nH]c(CNC(=O)CCl)n1.Cl
inactive: [1] -0.236 | [2] -0.193 | [3] -0.772 | [4] -0.123 | [5] -0.363 | [6] -0.324 | [7] -0.147 | [8] -0.736 | [9] -0.491
